From PubChem BioAssay
In the library only some 17% were active in any assay of this set; here they are far more common.
HepG2 viability – HepG2 cytotoxicity, counter-screen for TGF-b inhibitors | Potency, µM (top dose mostly 46.1 µM), hits mostly cytotoxic | 410,000 compounds, 0.76% hits | AID 588856 | HepG2 CAGA-GFP viability, ATP luminescence, 18 h
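CellTiter-Glo luminescence gave cytotoxicity after 18 hours at 37 degrees C. The cells were HepG2 CAGA-GFP in 1% FBS DMEM, stimulated with 500 pg/mL TGF-beta after compound addition. %Activity was normalised to no-cell wells (complete cell-killing) and DMSO (no toxicity), and curves were fitted and classified.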
HT1080-NT tox – kills 2HG-producing HT-1080-NT fibrosarcoma cells; HT-1080-NT fibrosarcoma viability, CellTiter-Glo ATP luminescence, 48 h; Potency, µM (highest dose often 46.1 µM), actives largely listed as cytotoxic; 360,000 compounds, 1.6% hits; AID 686970;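 further: NT is the 2HG producing partner of a matched IDH1 knockdown line; nearly all actives have a fitted effect of over 55% in size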
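HT-1080-NT; 750 cells/well; 5% FBS RPMI; 48 h compound, 37 degrees C; CellTiter-Glo luminescence; curve fitting and curve-class assignment.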
HT1080 IDH1KD tx – toxicity to HT-1080 IDH1 knockdown cells (counter line) | HT-1080 IDH1 knockdown viability, ATP luminescence, 48 h | Potency, µM (series often up to 46.1 µM), usual class: cytotoxic | 360,000 compounds, 2% hits
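HT-1080-IDH1KD cells (IDH1 knocked down), 750/well in RPMI with 5% FBS, treated with compound 48 h at 37 degrees C. Viability by CellTiter-Glo luminescence, normalised to DMSO and no-cell wells; concentration-response curves classed.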
TGFb inhibitor – TGF-b pathway inhibition; AID 588855; 410,000 compounds, 1.2% hits; HepG2 CAGA-GFP TGF-b/SMAD3 reporter, GFP fluorescence, 18 h; TGF-beta stimulated, 500 pg/mL final; Potency, µM (titrated, usually from 46.1 µM), actives largely listed as inhibitors; further: nearly all actives have a fitted effect of over 65% in size
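TGF-beta reporter screen: HEPG2 CAGA-GFP, 1% FBS, 500 pg/mL TGF-beta final, 18 h; per-cell GFP summed per well; curves fitted and categorized by class.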
TDP1 cell CPT – growth inhibition of DT40 Tdp1-/-;hTDP1 cells with camptothecin (screen for TDP1 inhibitors) | chicken DT40 Tdp1-/-;hTDP1 cells + 20 nM CPT, ATP luminescence, 48 h | Potency, µM (top dose mostly 46.2 µM), hits mostly inhibitors | 420,000 compounds, 12% hits | AID 686979; further: nearly all actives have a fitted effect of over 55% in size
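Chicken DT40 Tdp1-/- cells stably complemented with human TDP1 were seeded at 400 cells/well in medium containing 20 nM camptothecin, exposed to pin-transferred compounds, and grown at 37 °C for at least 48 hr. Viability was read as ATP luminescence.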
TDP1 cell noCPT – qHTS for Inhibitors of human tyrosyl-DNA phosphodiesterase 1 (TDP1): qHTS in cells in absence of CPT. DT40 Tdp1-/- hTDP1 cells, no CPT, ATP luminescence, 48 h. Potency, µM (doses to about 46.2 µM), actives largely listed as inhibitors. 420,000 compounds, 15% hits. AID 686978, 2013; further: nearly all actives have a fitted effect of over 55% in size
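No-CPT arm: Tdp1-/-;hTDP1 DT40 cells (400/well) plus compounds, incubated ≥48 hr at 37 °C. Readout CellTiter-Glo luminescence.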
Numbers stand for hits; - = inactive; ? = inconclusive; . = not tested or not shown; ! = a repeat was not active. The call rests on the fitted dose curve; in most records, active means well fitted curve in the direction sought with a large enough effect; inconclusive means small, poorly fitted or top-dose-only effect, or another doubt; inactive means no such curve, though single readings can be large; an effect the other way counts as inactive or inconclusive.

SMILES	HepG2 viability	HT1080-NT tox	HT1080 IDH1KD tx	TGFb inhibitor	TDP1 cell CPT	TDP1 cell noCPT
CCOc1ccc(CC(=O)Nc2cccc(-c3nc4cccnc4s3)c2C)cc1	-	.	.	-	-	-
CC(C)CNC(=O)C1(C)CCCCCN1C(=O)c1cc2ccccc2s1 (configuration not stated)	-	-	?	-	-	?
COc1cccc(NC(=O)C(=O)NCCC2CCCCN2S(=O)(=O)c2cccs2)c1 (configuration not stated)	-	-	-	-	?	16.4µM
COc1ccc(-c2cc(NC=O)c3ncc(-c4cccc(C(=O)NCCN(C)C)c4)n3c2)cc1	-	?	?	?	?	?
Cc1cccc(Nc2c(-c3cccs3)nc3nc(C)cc(C)n23)c1	-	.	.	-	26µM	?
Cc1ccccc1N1CCN(C2CCCN(C(=O)c3ccccn3)C2)CC1 (configuration not stated)	-	-	-	-	-	26µM
CC(C)(C)c1ccc(C(=O)Nc2cccc([N+](=O)[O-])c2)cc1	-	-	-	?	16µM	18µM
COc1cccc(C(=O)CSc2nnc(-c3cc(OC)c(OC)c(OC)c3)o2)c1	-	-	-	-	?	20.6µM
Cc1cc(C)c2c(N)c(C(=O)NN3CC(=O)N(c4ccccc4)CC3=O)sc2n1	-	-	-	-	-	-
Cc1c(C(=O)N2CCOCC2)[nH]c2c1C(=O)CC(c1ccccc1Cl)C2 (configuration not stated)	-	5µM	4µM	-	3.3µM	4.1µM
COc1cccc(CNC(=O)c2cc(C)nc3c2c(C)nn3-c2ccc(C)cc2)c1	-	.	.	-	?	16.4µM
COc1cc(C(=O)Nc2nc3c(s2)Cc2c(Br)ccc(OC)c2-3)cc(OC)c1OC	-	.	.	-	15µM	15µM
CCCCN(C)CCNC(=O)C1CCCN(S(=O)(=O)c2ccc3c(c2)oc(=O)n3C)C1 (configuration not stated)	-	.	.	-	-	-
CCn1cc(C(=O)O)c(=O)c2cc(F)c(N3CCN(C(=S)NC(=O)c4ccccc4Br)CC3)cc21	-	-	-	-	?	20.6µM
Cc1ccccc1-c1nc(CS(=O)CC(=O)NCCc2ccc(Cl)cc2)c(C)o1 (configuration not stated)	-	-	-	?	16.4µM	?
O=C(CNc1ccc(C(F)(F)F)cc1)Nc1cccc(S(=O)(=O)N2CCCCC2)c1	-	?	?	?	?	16.4µM
COc1ccc(CN(C)C(=O)/C=C/c2ccc(S(=O)(=O)N3CCOCC3)cc2)cc1F	-	-	-	-	16µM	21µM
Cc1c([N+](=O)[O-])cc(C(=O)Nc2ccc(Cc3ccncc3)cc2)cc1[N+](=O)[O-]	-	-	-	-	-	-
CCNc1ncc2nc(CCc3ccccc3)c(=O)n(C[C@H]3CCCO3)c2n1	.	.	.	.	-	-
CCN(CC)c1ccc(NC(=O)CNCc2ccccc2Cl)c(C)c1	-	-	-	-	?	-
O=S1(=O)CC(N2CCN(Cc3ccccc3F)CC2)CN1Cc1cn(Cc2ccc(Cl)cc2)nn1 (configuration not stated)	.	-	-	.	18µM	13µM
CCOC(=O)c1ccc2ncc(C(=O)OCC)c(Nc3ccc(C)c(Br)c3)c2c1	-	.	.	-	.	.
O=S1(=O)C[C@@H](N2CCC(Cc3ccccc3)CC2)[C@H](COCc2ccccc2)N1	-	-	-	-	18µM	23µM
Cc1cc(C)c(C)c(S(=O)(=O)N2CCC(C(=O)N(C)Cc3nc4ccccc4c(=O)[nH]3)CC2)c1C	-	-	?	?	?	?
CCOC(=O)c1ccc([N+](=O)[O-])c(CS(=O)(=O)c2ccc(Cl)cc2)c1	-	-	-	-	-	-
SMILES	HepG2 viability	HT1080-NT tox	HT1080 IDH1KD tx	TGFb inhibitor	TDP1 cell CPT	TDP1 cell noCPT
COc1cccc2cc(C(=O)C3=C(O)C(=O)N(Cc4ccco4)C3c3cccnc3)oc12 (configuration not stated)	-	-	-	-	?	23µM
CCCCNc1c(-c2ccc(OC)c(SC3CCCCC3)c2)nc2ccc(C)cn12	13µM	?	?	18µM	5.8µM	8.2µM
COc1ccc(OC)c(NC(=O)c2ccc3c(c2)C(=O)N(CC2CCCO2)C3=O)c1 (configuration not stated)	-	-	-	-	-	-
Cc1ccc2c(CC(=O)Nc3ccc(S(=O)(=O)N4CCCC(C)C4)cc3)coc2c1 (configuration not stated)	-	.	.	?	?	?
CC1(C(=O)NC2CCCCC2)CCC(=O)N1C1CCN(Cc2ccccc2)CC1 (configuration not stated)	-	-	-	-	-	-
CC(C)(C)CC(C)(C)NC(=O)Nc1cccc([N+](=O)[O-])c1	-	?	?	?	?	16µM
CCOC(=O)c1c(OCC)[nH]c2ccc(O)cc12	-	-	-	-	-	-
CCOc1cc(-c2nc3c(c(CC)nn3-c3ccccc3)c3cc(OC)c(OC)cc23)ccc1O	-	.	.	-	3.26µM	?
OCCCNc1ncnc2scc(-c3ccc(Cl)cc3)c12	-	-	?	-	?	21µM
COc1cccc(NC(=O)CSc2nc3cc(OC)c(OC)cc3c3nc(-c4ccccc4)nn23)c1	-	.	.	-	-	-
CCSc1oc(-c2cccs2)nc1S(=O)(=O)c1ccc(Br)cc1	-	.	.	-	?	?
CN1CCN(S(=O)(=O)c2cccc(S(=O)(=O)c3ccc(Cl)cc3)c2)CC1	-	-	-	-	?	16µM
CCN1CCN(CCNC(=O)C2CCCN(Cc3nc(-c4cccc(Cl)c4)oc3C)C2)CC1 (configuration not stated)	-	-	-	-	21µM	16µM
COc1cccc(OC)c1CN1CCCC(C(=O)c2ccccc2SC)C1 (configuration not stated)	-	-	-	?	16µM	21µM
O=C(Nc1cccc(S(=O)(=O)C(F)F)c1)c1ccc(S(=O)(=O)N2CCOCC2)cc1	-	-	-	-	-	18.4µM
Cc1nn(C)cc1/C=N/NC(=O)c1ccc2c(c1)OCO2	-	-	-	-	-	-
COc1ccc(C(O)c2ncc(-c3ccc4ccccc4c3)[nH]2)cc1 (configuration not stated)	-	?	?	-	-	-
CCOC(=O)c1ccccc1NC(=O)CN(c1cccc(C)c1C)S(=O)(=O)c1ccccc1	-	.	.	-	7.3µM	5.8µM
O=CNc1cc(-c2ccccc2)cn2c(-c3ccc(F)c(Cl)c3)cnc12	-	-	?	-	23.1µM	23.1µM
N#Cc1cccnc1N1CCN(C(=O)c2cccc3c2C(=O)c2ccc(-c4ccc(Cl)c(C(F)(F)F)c4)cc2S3(=O)=O)CC1	-	-	-	-	?	-
Cc1ccc2c(c1)C(=O)C(=O)N2c1ccc(Cl)cc1	-	-	-	?	?	?
CCc1ccc(-n2c(SCc3ccccc3C)nc3[nH]ncc3c2=O)cc1	22µM	.	.	.	?	21µM
CC1CCN(CCNC(=O)C2CCCN(S(=O)(=O)c3cccc4nsnc34)C2)CC1 (configuration not stated)	-	-	-	-	-	-
